This passage reports growth inhibition, inhibition and outcome results from PubChem BioAssay.

Assay [1] is described as follows: antimalarial activity against Dd2 strain (AID 2302;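 active = growth inhibition above 50% at the single 2 µM test dose, taken to imply half-maximal potency below 2 µM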;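 note: 0% = DMSO untreated growth and 100% = chloroquine plus artemisinin killed control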). As to conditions: P. falciparum Dd2 in RBCs, LDH growth readout, 72 h; at 2 µM; active compounds read high.
Assay [2] is described as follows: HepG2 cytotoxicity, primary screen, cytotoxicity control for P. falciparum antimalarial project, cell-based, ATP luminescence (AID 2303;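 active = inhibition above 50%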;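 note: 0% = DMSO wells and 100% = digitonin-killed cells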). As to conditions: HepG2 viability, 24-48 h, at 10 µM, active compounds read high.
The target of assay [3] is L-lactate dehydrogenase (Plasmodium falciparum (isolate CDC / Honduras)) (UniProt Q27743). Description: PfLDH activity inhibition – cell lysate, 3D7 strain, counter-screen for P. falciparum growth inhibition project (AID 2304).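 Note: 0% = vehicle and 100% = reference inhibitor.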 As to conditions: P. falciparum 3D7 crude extract, LDH APAD/NBT absorbance; at 2 µM; active compounds read high. For orientation: Counterscreens check selectivity or assay interference.
Chain of L-lactate dehydrogenase (Plasmodium falciparum (isolate CDC / Honduras)) (Q27743 whole entry, looked up): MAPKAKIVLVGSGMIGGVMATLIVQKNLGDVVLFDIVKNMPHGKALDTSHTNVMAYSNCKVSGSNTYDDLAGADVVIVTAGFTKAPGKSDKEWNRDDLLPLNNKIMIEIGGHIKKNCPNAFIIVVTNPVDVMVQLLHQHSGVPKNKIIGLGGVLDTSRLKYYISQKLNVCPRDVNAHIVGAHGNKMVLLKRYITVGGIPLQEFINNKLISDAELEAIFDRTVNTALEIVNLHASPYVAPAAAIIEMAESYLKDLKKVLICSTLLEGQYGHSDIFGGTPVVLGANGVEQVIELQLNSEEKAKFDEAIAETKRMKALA

Assay [4] in a line: inhibition of 3D7 malaria parasite growth – strain 3D7 (AID 2306).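 Note: 0% = DMSO wells and 100% = chloroquine plus artemisinin control wells.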 As to conditions: P. falciparum 3D7 erythrocytic growth, LDH absorbance, 72 h; at 2 µM; active compounds read high.
Assay [5] addresses Calcium-dependent protein kinase 1 (Plasmodium falciparum (isolate 3D7)) (UniProt P62344). Description: PfCDPK1 kinase inhibitors, biochemical, TCAMS library (AID 1159585; cut-off not given, nearly all actives have IC50 up to about 0.98 µM;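 note: inhibitors leave more ATP so luminescence rises with inhibition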). As to conditions: recombinant PfCDPK1, Kinase-Glo ATP depletion luminescence. On the technique in general: Kinase-Glo measures the ATP left after a reaction by luminescence.
Assay [6] deals with Plasmodium falciparum protein kinase 6 (PK6, PF3D7_1337100) (UniProt Q8IDW1). Description: PfPK6 kinase inhibitors, biochemical, TCAMS library (AID 1159586). As to conditions: recombinant PfPK6, Kinase-Glo ATP depletion luminescence.
Chain of Plasmodium falciparum protein kinase 6 (PK6, PF3D7_1337100) (Q8IDW1 1-305): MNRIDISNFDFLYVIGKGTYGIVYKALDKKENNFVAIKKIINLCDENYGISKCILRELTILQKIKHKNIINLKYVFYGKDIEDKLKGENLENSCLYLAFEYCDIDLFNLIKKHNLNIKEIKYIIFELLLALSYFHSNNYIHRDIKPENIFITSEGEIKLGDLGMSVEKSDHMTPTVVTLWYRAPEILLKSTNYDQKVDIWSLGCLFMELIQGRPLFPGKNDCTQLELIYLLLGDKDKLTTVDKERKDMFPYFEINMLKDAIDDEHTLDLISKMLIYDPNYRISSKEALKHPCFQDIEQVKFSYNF
Assay [7] concerns the target Protein kinase 7 (PK7), Plasmodium falciparum 3D7 (PF3D7_0213400) (UniProt Q7YTF7). Description: inhibition of Plasmodium PK7 catalytic activity – biochemical, TCAMS antimalarial set, Kinase-Glo luminescence (AID 1159587). As to conditions: recombinant PfPK7, Kinase-Glo ATP depletion luminescence.
The target of assay [8] is Calcium-dependent protein kinase 4 (Plasmodium falciparum (isolate 3D7)) (UniProt Q8IBS5). In words: PfCDPK4 kinase inhibitors, biochemical, TCAMS library (AID 1159588; cut-off not given, nearly all actives have IC50 up to about 0.91 µM). As to conditions: recombinant PfCDPK4, Kinase-Glo ATP depletion luminescence.
Chain of Calcium-dependent protein kinase 4 (Plasmodium falciparum (isolate 3D7)) (Q8IBS5 whole entry, looked up): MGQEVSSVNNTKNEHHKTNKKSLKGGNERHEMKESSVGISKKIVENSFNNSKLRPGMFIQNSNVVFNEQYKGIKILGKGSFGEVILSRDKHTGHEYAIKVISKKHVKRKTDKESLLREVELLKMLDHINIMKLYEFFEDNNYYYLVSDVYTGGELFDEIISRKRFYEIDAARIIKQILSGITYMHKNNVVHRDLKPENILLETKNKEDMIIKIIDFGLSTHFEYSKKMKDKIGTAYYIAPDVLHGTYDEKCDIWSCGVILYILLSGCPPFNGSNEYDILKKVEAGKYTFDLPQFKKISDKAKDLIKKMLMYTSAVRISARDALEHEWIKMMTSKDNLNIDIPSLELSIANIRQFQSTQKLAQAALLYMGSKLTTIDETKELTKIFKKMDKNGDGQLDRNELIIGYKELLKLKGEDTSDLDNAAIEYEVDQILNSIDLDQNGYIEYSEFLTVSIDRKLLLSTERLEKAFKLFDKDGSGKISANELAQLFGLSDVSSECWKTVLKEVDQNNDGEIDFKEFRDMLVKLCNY

Values without a mark were called inactive. For some of these results: Measured potencies and affinities stand elsewhere. The source made the active and inactive calls. Unless noted, the rule behind the calls is not given here.

Chain of Calcium-dependent protein kinase 1 (Plasmodium falciparum (isolate 3D7)) (P62344 whole entry, looked up): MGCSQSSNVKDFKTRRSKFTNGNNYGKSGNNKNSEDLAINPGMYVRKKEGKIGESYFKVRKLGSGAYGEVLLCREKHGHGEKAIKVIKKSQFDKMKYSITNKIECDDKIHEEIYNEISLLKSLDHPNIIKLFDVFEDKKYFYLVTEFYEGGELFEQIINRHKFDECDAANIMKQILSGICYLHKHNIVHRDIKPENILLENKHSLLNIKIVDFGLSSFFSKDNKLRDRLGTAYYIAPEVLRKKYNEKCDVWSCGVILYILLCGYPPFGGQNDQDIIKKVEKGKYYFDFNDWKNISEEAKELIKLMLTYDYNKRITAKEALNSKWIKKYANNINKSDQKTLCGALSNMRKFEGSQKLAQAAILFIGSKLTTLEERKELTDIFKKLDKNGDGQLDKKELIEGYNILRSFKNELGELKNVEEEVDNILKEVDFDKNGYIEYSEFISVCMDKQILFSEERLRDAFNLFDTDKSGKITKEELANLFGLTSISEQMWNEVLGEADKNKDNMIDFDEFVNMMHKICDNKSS
Chain of Protein kinase 7 (PK7), Plasmodium falciparum 3D7 (PF3D7_0213400) (Q7YTF7 1-343): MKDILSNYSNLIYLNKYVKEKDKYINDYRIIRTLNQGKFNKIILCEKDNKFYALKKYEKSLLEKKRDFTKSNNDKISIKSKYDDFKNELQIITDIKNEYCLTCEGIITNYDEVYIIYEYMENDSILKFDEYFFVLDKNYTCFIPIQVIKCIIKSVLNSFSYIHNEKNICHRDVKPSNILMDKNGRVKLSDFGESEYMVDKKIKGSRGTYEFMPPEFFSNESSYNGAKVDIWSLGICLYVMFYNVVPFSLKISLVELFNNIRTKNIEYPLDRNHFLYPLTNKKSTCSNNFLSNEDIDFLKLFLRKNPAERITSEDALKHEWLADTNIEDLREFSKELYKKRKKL

On to `Oc1ccc(Br)cc1-c1nc2ccc(Cl)cc2nc1-c1cc(Br)ccc1O`, for which the growth inhibition in assay [1] is 64% (active); in assay [4], 100% (active). The figures for the inhibition in assay [2] and in assay [3] were -4% and 5%, respectively. The result in assay [5], in assay [6], in assay [7] and in assay [8] was inactive.
`CC(C)c1ccc(CN2CCC(CNC(=O)c3cc(-c4ccccc4F)cs3)C2)cc1` (stereo not given): the growth inhibition in assay [1] was 29%; in assay [4], 101% (active). Further, the inhibition in assay [2] was 32%; in assay [3], 5%. For the same compound, the result in assay [5], in assay [6], in assay [7] and in assay [8] was inactive.
As to `Fc1ccc2nc(-c3cccc(-c4ccc(CNCC5CCCO5)cc4)c3)[nH]c2c1` (stereo not given), the growth inhibition is 98% (active) in assay [1] and 101% (active) in assay [4]. Further, the inhibition in assay [2] is 36%; in assay [3], 0%. Also, the outcome in assay [5], in assay [6], in assay [7] and in assay [8] was inactive.
With `c1ccc2ncc(CNCCCCCCCCNCc3cnc4ccccc4c3)cc2c1`, the growth inhibition in assay [1] is 4%; in assay [4] it was 88% (active). The results for the inhibition in assay [2] and in assay [3] were 8% and -3%, respectively. The result in assay [5], in assay [6], in assay [7] and in assay [8] was inactive.
Turning to `Cc1ccc(-c2nc3ccccc3o2)cc1NCc1cc(Cc2ccccc2)ccc1O`, the growth inhibition in assay [1] was 50% (active); in assay [4], 82% (active). Further, the inhibition in assay [2] was 45%; in assay [3], -4%. Besides, the outcome in assay [5], in assay [6], in assay [7] and in assay [8] was inactive.
For `N=C(N)c1ccc(C(=O)Nc2cccc(C(=N)N)c2)cc1`, the growth inhibition in assay [1] was 82% (active); in assay [4] it was 88% (active). For the same compound, the results for the inhibition in assay [2] and in assay [3] were 13% and -2%, respectively. For the same compound, the result in assay [5], in assay [6], in assay [7] and in assay [8] was inactive.
For `O=[N+]([O-])c1cccc(C=NNc2nc(Nc3ccccc3)nc(Nc3ccccc3)n2)c1`, the growth inhibition in assay [1] is 55% (active); in assay [4], 99% (active). For the same compound, the results for the inhibition in assay [2] and in assay [3] were 10% and 3%, respectively. Besides, the result in assay [5], in assay [6], in assay [7] and in assay [8] was inactive.
Turning to `CS(=O)(=O)CCNCc1ccc(-c2ccc3c(Nc4ccc(Oc5ccccn5)cc4)ccnc3c2)o1`, the values for the growth inhibition in assay [1] and in assay [4] were 99% (active) and 100% (active), respectively. In addition, the inhibition was 0% in assay [2] and -7% in assay [3]. Also, the outcome in assay [5], in assay [6], in assay [7] and in assay [8] was inactive.
Consider `CC(=O)NC(c1cccs1)c1cc(Cl)c2cccnc2c1O` (stereo not given), for which the growth inhibition in assay [1] is 93% (active); in assay [4] it was 94% (active). Besides, the inhibition in assay [2] is 65% (active); in assay [3], -2%. Also, the outcome in assay [5], in assay [6], in assay [7] and in assay [8] was inactive.
Regarding `O=S(=O)(c1ccccc1OC(F)(F)F)C1C[C@H]2CC[C@@H](C1)N2S(=O)(=O)c1cccc(C(F)(F)F)c1` (stereo not given in full), the growth inhibition in assay [1] and in assay [4] was 99% (active) each time. Besides, the inhibition was 5% in assay [2] and 2% in assay [3]. The outcome in assay [5], in assay [6], in assay [7] and in assay [8] was inactive.
In the case of `Cc1[nH]c2ccc(-c3ccc(N(C)C)cc3)cc2c(=O)c1Cl`, the growth inhibition in assay [1] is 96% (active); in assay [4] it was 97% (active). Further, the inhibition in assay [2] is -1%; in assay [3], 5%. Moreover, the result in assay [5], in assay [6], in assay [7] and in assay [8] was inactive.
In the case of `Cc1cc(N[C@@H](Cc2ccccc2)C(=O)Nc2ccccc2)nc(NCCN2CCCC2)n1`, the growth inhibition in assay [1] was -5%; in assay [4], 94% (active). The inhibition in assay [2] is 8%; in assay [3], 0%. Further, the outcome in assay [5], in assay [6], in assay [7] and in assay [8] was inactive.
On to `COc1ccc(Nc2nc(NCc3cccc(NS(C)(=O)=O)c3)cc(-c3ccc(OC)cc3)n2)cc1`, for which the growth inhibition in assay [1] was 5%; in assay [4] it was 84% (active). Besides, the inhibition was -7% in assay [2] and 5% in assay [3]. Moreover, the result in assay [5], in assay [6], in assay [7] and in assay [8] was inactive.
On to `Cc1nc2nc(N)nc(N)c2c(C)c1Cc1cccs1`, for which the growth inhibition is 2% in assay [1] and 95% (active) in assay [4]. The inhibition is 66% (active) in assay [2] and -1% in assay [3]. Moreover, the outcome in assay [5], in assay [6], in assay [7] and in assay [8] was inactive.
On to `Oc1[nH]c2ccccc2c1N=NC(=S)N1CCOCC1`, for which the growth inhibition in assay [1] was 75% (active); in assay [4], 95% (active). In addition, the inhibition in assay [2] is 51% (active); in assay [3] it was 6%. Also, the outcome in assay [5], in assay [6], in assay [7] and in assay [8] was inactive.
With `Fc1ccc2c(NN=Cc3ccc(Cl)cc3)ccnc2c1`, the growth inhibition is 99% (active) in assay [1] and 101% (active) in assay [4]. Also, the figures for the inhibition in assay [2] and in assay [3] were 7% and -1%, respectively. In addition, the outcome in assay [5], in assay [6], in assay [7] and in assay [8] was inactive.
Turning to `O=C(NCCCCN1CCC(c2ccc3c(c2OCC2CC2)CCCC3)CC1)c1ccc(NC(=O)c2ccc(Cl)cc2)cc1`, the growth inhibition in assay [1] was 93% (active); in assay [4], 101% (active). Also, the values for the inhibition in assay [2] and in assay [3] were 23% and -4%, respectively. The result in assay [5], in assay [6], in assay [7] and in assay [8] was inactive.
In the case of `Cc1noc(C)c1-c1cccc(CNCc2cccc(-c3ccc(-c4nc5ccccc5[nH]4)s3)c2)c1`, the growth inhibition was 29% in assay [1] and 101% (active) in assay [4]. For the same compound, the inhibition was 24% in assay [2] and -1% in assay [3]. For the same compound, the outcome in assay [5], in assay [6], in assay [7] and in assay [8] was inactive.
Regarding `CC(C)(C)C1CCC(C(=O)c2ccc3ccccc3c2O)CC1` (stereo not given), the growth inhibition in assay [1] is 63% (active); in assay [4], 83% (active). The results for the inhibition in assay [2] and in assay [3] were -4% and -1%, respectively. The outcome in assay [5], in assay [6], in assay [7] and in assay [8] was inactive.
On to `CCOc1cc(C(=O)Nc2ccc3nc(N4CCN(C)CC4)cc(C)c3c2)cc(OCC)c1OCC`, for which the figures for the growth inhibition in assay [1] and in assay [4] were 50% (active) and 97% (active), respectively. Also, the inhibition in assay [2] is 14%; in assay [3], -1%. For the same compound, the outcome in assay [5], in assay [6], in assay [7] and in assay [8] was inactive.

Broadly, the inhibition is the relative decrease from the control value, in per cent.
